Measurements reported in PubChem BioAssay (Tox21).
Records with an inconclusive call do not appear. Active and inactive are the calls of the source. Unless noted, the call rests on the fitted dose curve; in most records, active means well fitted curve in the direction sought with a large enough effect in the repeat runs; inconclusive means weak or mixed curves; inactive means no such curve, though single readings can be large; an effect the other way counts as inactive or inconclusive.

What was measured:
[1] = qHTS assay for small molecule agonists of the p53 signaling pathway (AID 651631; calls by dose curve; further: nearly all actives have a fitted effect of over 15% in size)
Procedure, shortened: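 HCT-116 cells carrying a stable p53 response element–beta-lactamase reporter were plated, rested 5 h at 37 °C, then exposed to compound in DMSO for 16 h at 37 °C; reporter activity was read as FRET substrate fluorescence after 2 h at room temperature.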

[2] = qHTS assay for small molecules that induce genotoxicity in human embryonic kidney cells expressing luciferase-tagged ATAD5 (AID 651632); further: nearly all actives have a fitted effect of over 15% in size
Procedure, shortened: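 Luminescent reporter readout, HEK293T ATAD5-luc line: 16 hr drug exposure (37C, 5% CO2) followed by Amplite, 30 min RT.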

[3] = qHTS assay for small molecule agonists of the p53 signaling pathway - cell viability (AID 651633; calls by dose curve; further: series mostly up to about 83 µM; nearly all actives have a fitted effect of over 30% in size)
Procedure, shortened: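 Viability counter-read: CellTiter-Glo luminescence (30 min, room temperature) in the same p53RE-bla plates. These plates had been exposed to compounds for 16 h at 37 C.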

[4] = qHTS assay for small molecules that induce genotoxicity in human embryonic kidney cells expressing luciferase-tagged ATAD5 - cell viability (AID 651634; calls by dose curve; further: nearly all actives have a fitted effect of over 25% in size)
Procedure, shortened: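 Viability read: CellTiter-Fluor fluorescence, 30 min at 37C. Cells: HEK293T, luciferase-tagged ATAD5. Exposure: 15.5 hr, 37C, 5% CO2, compound or DMSO vehicle.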

[5] = qHTS assay for small molecule disruptors of the mitochondrial membrane potential - cell viability (AID 720634; calls by dose curve;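 further: human HepG2 liver cancer cells; series mostly up to about 83 µM; nearly all actives have a fitted effect of over 20% in size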)
Procedure, shortened: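 HepG2, 1 hr compound, 37 C. ATP luminescence via CellTiter-Glo, 30 min RT, same well as m-MPI.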

[6] = qHTS assay for small molecule disruptors of the mitochondrial membrane potential (AID 720635)
Procedure, shortened: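 Mitochondrial membrane potential tracked with Mito-MPS dye, red aggregates (ex 540/em 590 nm) against green monomers (ex 490/em 535 nm). Compound treatment 1 hr at 37C, dye 30 min in HepG2.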

[7] = qHTS assay to test for compound auto fluorescence at 590 nm (red) in HepG2 cells (AID 720674)
Procedure, shortened: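 1 hr compound incubation on HepG2 cells, 37 C, 5% CO2; plate read ex 540 nm / em 590 nm; intensities reported as Rose Bengal sodium equivalents.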

[8] = qHTS assay to test for compound auto fluorescence at 535 nm (green) in HepG2 cells (AID 720675)
[9] = qHTS assay to test for compound auto fluorescence at 460 nm (blue) in HEK293 cells (AID 720678)
Procedure, shortened: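 HEK293 cells (2,000 per well, medium with 10% dialyzed FBS) attached for 4-5 hr at 37C, then received compound and stood overnight at 37C, 5% CO2. Blue fluorescence was read at Ex/Em 405/460 nm and expressed relative to triamterene.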

[10] = qHTS assay to test for compound auto fluorescence at 590 nm (red) in HEK293 cells (AID 720679)
Procedure, shortened: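 HEK293 cells (2,000/well, medium with 10% dialyzed FBS) attached for 4-5 hr at 37C, received 23 nL compound and were incubated overnight at 37C, 5% CO2. Red fluorescence was then read at 540/590nm Ex/Em, referenced to Rose Bengal sodium.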

[11] = qHTS assay to test for compound auto fluorescence at 535 nm (green) in HEK293 cells (AID 720680)
[12] = qHTS assay to test for compound auto fluorescence at 460 nm (blue) in HEK293 cell free culture (AID 720681)
Procedure, shortened: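 Blue fluorescence (Ex 405/Em 460 nm, triamterene-equivalent) was read immediately after pin transfer of compound or DMSO into medium (DMEM, 10% FBS) without cells.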

[13] = qHTS assay to test for compound auto fluorescence at 590 nm (red) in HEK293 cell free culture (AID 720683)
Procedure, shortened: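 Red-channel autofluorescence of compounds in culture medium (DMEM, 10% FBS), no cells, measured at 540/590 nm. Rose Bengal sodium is the reference fluorophore for equivalence.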

[14] = qHTS assay to test for compound auto fluorescence at 590 nm (red) in HepG2 cell free culture (AID 720684)
Procedure, shortened: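 Plate contents were MEM with 10% FBS plus test compound or DMSO, no cells. Fluorescence was recorded with 540 nm excitation and 590 nm emission.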

[15] = qHTS assay to test for compound auto fluorescence at 460 nm (blue) in HepG2 cell free culture (AID 720685)
Procedure, shortened: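 Compound (23 nL) or DMSO pinned into cell-free MEM with 10% FBS; blue fluorescence read at 405/460 nm excitation/emission, expressed as auto-fluorescence equivalency to triamterene.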

[16] = qHTS assay to test for compound auto fluorescence at 535 nm (green) in HepG2 cell free culture (AID 720686)
[17] = qHTS assay to test for compound auto fluorescence at 460 nm (blue) in HepG2 cells (AID 720687)
Procedure, shortened: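 Blue-channel autofluorescence (Ex/Em 405/460 nm, triamterene-equivalent) was measured after 1 hr compound exposure at 37 C, 5% CO2. Cells were HepG2, plated overnight at 37 C in MEM plus 10% FBS.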

[18] = biological target: Glucocorticoid receptor (Homo sapiens) (UniProt P04150); test: qHTS assay to identify small molecule agonists of the glucocorticoid receptor (GR) signaling pathway (AID 720691; active means well fitted activation curve with a large enough effect in the signal ratio in the repeat runs, not every such curve was filed as active; the % refers to the signal ratio)
Procedure, shortened: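 qHTS in GR-bla HeLa cells: 4 h settling at 37 C/5% CO2, 18 h compound incubation at 37 C, 2 h LiveBLAzer B/G FRET substrate at room temperature, fluorescence intensity measured.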

[19] = biological target: Glucocorticoid receptor (Homo sapiens) (UniProt P04150); test: qHTS assay to identify small molecule antagonists of the glucocorticoid receptor (GR) signaling pathway (AID 720692; active means well fitted inhibition curve with a large enough effect in the signal ratio in the repeat runs, not every such curve was filed as active; the % refers to the signal ratio)
Procedure, shortened: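 Inhibition of glucocorticoid signalling is measured in HeLa cells with a GRE-controlled beta-lactamase reporter; cells are co-treated with compound and 5 nM dexamethasone (final) for 18 h before FRET substrate readout.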

[20] = qHTS assay to test for compound auto fluorescence at 535 nm (green) in HEK293 cell free culture (AID 720682)
Procedure, shortened: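 Read-out: 485/535 nm fluorescence intensity, calibrated against fluorescein. Medium only (DMEM + 10% FBS, no cells); test compound or DMSO vehicle added by pintool before plate reading.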
On the % scale 0 is the no-effect control and ±100 the full control effect.

Glucocorticoid receptor (Homo sapiens), sequence (P04150 whole entry, looked up): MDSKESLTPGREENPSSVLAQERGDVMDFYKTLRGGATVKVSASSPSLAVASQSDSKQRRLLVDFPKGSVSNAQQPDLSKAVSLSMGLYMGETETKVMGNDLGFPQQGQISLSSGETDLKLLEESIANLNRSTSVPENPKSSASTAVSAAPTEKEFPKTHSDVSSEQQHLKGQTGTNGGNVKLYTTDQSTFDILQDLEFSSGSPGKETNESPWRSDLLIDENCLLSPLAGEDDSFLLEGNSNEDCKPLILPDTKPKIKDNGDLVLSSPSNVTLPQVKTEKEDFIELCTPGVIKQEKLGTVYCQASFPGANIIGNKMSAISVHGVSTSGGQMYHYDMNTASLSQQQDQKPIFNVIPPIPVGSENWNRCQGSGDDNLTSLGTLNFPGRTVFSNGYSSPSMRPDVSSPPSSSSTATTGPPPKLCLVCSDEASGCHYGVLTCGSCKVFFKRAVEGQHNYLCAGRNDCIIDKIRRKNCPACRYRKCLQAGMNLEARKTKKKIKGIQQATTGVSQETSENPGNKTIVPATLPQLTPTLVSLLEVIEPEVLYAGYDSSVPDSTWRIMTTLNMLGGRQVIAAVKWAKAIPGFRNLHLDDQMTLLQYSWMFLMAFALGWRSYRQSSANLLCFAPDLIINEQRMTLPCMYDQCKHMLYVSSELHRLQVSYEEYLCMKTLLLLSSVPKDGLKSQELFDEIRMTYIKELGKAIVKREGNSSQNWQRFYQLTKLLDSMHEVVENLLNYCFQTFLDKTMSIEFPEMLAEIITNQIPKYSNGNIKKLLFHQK

Nc1c(NC/C=C\COc2cc(CN3CCCCC3)ccn2)c(=O)c1=O
inactive: outcome [1] | outcome [2] | outcome [3] | Potency [4] | outcome [5] | Potency [6] | outcome [7] | outcome [8] | outcome [9] | outcome [10] | outcome [11] | outcome [12] | outcome [13] | outcome [14] | outcome [15] | outcome [16] | outcome [17] | Potency [18] | outcome [19]

CC(=O)OC(C)c1ccccc1 (centres undefined)
inactive: outcome [1] | outcome [2] | outcome [3] | Potency [4] | outcome [5] | Potency [6] | outcome [7] | outcome [8] | outcome [9] | outcome [10] | outcome [11] | outcome [12] | outcome [20] | outcome [13] | outcome [14] | outcome [16] | outcome [17] | outcome [19]

NS(=O)(=O)c1cc2c(cc1Cl)NC(CC1CCCC1)NS2(=O)=O (centres undefined)
inactive: outcome [1] | outcome [2] | outcome [3] | Potency [4] | outcome [5] | Potency [6] | fluorescence, relative to Rose Bengal [7] -0.14% [at 18.6 µM] | fluorescence, % of fluorescein control [8] -0.0768% [at 18.6 µM] | fluorescence, % of triamterene [9] -0.024% [at 18.6 µM] | fluorescence, % of fluorescent control [10] -0.246% [at 18.6 µM] | fluorescence, % of fluorescein [11] 0.0502% [at 18.6 µM] | fluorescence, % of fluorescent control [12] -0.0459% [at 18.6 µM] | fluorescence, % of fluorescent control [13] -0.0938% [at 18.6 µM] | fluorescence, % of Rose Bengal [14] 0.409% [at 18.6 µM] | fluorescence, % of fluorescent control [15] -0.0354% [at 18.6 µM] | fluorescence, % of fluorescein control [16] -0.0012% [at 18.6 µM] | outcome [19]

OCCCCCCCl
inactive: outcome [1] | outcome [2] | outcome [3] | Potency [4] | outcome [5] | Potency [6] | outcome [7] | outcome [8] | outcome [9] | outcome [10] | outcome [11] | outcome [12] | outcome [20] | outcome [13] | outcome [14] | outcome [15] | outcome [16] | Potency [18] | outcome [19]

O=c1[nH]c(=O)c2[nH]c(=O)[nH]c2[nH]1
inactive: outcome [1] | outcome [2] | outcome [3] | Potency [4] | outcome [5] | Potency [6] | outcome [7] | outcome [8] | outcome [9] | outcome [10] | outcome [11] | outcome [12] | outcome [13] | outcome [14] | outcome [15] | outcome [16] | outcome [17] | Potency [18] | outcome [19]

C[C@H]1O[C@H](O[C@H]2[C@H](O)[C@@H](O)[C@@H](O[C@H]3[C@H](O)[C@@H](O)[C@H](O)O[C@@H]3CO)O[C@@H]2CO)[C@H](O)[C@@H](O)[C@@H]1N[C@H]1C=C(CO)[C@@H](O)[C@H](O)[C@H]1O
inactive: outcome [1] | outcome [2] | outcome [3] | Potency [4] | outcome [5] | Potency [6] | outcome [7] | outcome [8] | outcome [9] | outcome [10] | outcome [11] | outcome [12] | outcome [20] | outcome [13] | outcome [14] | outcome [15] | outcome [17] | outcome [19]

Nc1ccc(S(=O)(=O)NC(=O)c2ccccc2)cc1
inactive: outcome [1] | outcome [2] | outcome [3] | Potency [4] | outcome [5] | Potency [6] | fluorescence, relative to Rose Bengal [7] 0.536% [at 18.6 µM] | fluorescence, % of fluorescein control [8] -0.394% [at 18.6 µM] | fluorescence, % of triamterene [9] -0.236% [at 18.6 µM] | fluorescence, % of fluorescent control [10] -0.801% [at 18.6 µM] | fluorescence, % of fluorescein [11] -0.0049% [at 18.6 µM] | fluorescence, % of fluorescent control [12] -0.0169% [at 18.6 µM] | activity change [20] 0.0575% [at 18.6 µM] | fluorescence, % of fluorescent control [13] -0.201% [at 18.6 µM] | fluorescence, % of Rose Bengal [14] -0.0804% [at 18.6 µM] | fluorescence, % of fluorescent control [15] -0.0907% [at 18.6 µM] | fluorescence, % of fluorescein control [16] -0.0092% [at 18.6 µM] | Potency [18] | outcome [19]
